High-throughput results deposited in PubChem by National Center for Advancing Translational Sciences (NCATS).
A selection: hits, their analogues and other compounds. The true share with any hit is near 11%.
Tau fibril ThT: tau fibrillization inhibition (ThT binding); recombinant tau K18 P301L, heparin-induced fibrillization, ThT fluorescence; 270,000 compounds, 2.1% hits; Potency, µM (doses to about 57.4 µM), inactives show at the top dose activity, negative = inhibition, usual class: inhibitors; further: potency means the concentration at half of the fitted maximal effect; nearly all actives have a fitted effect of over 55% in size
Target sequence (P10636 561-689 P618L limits assumed): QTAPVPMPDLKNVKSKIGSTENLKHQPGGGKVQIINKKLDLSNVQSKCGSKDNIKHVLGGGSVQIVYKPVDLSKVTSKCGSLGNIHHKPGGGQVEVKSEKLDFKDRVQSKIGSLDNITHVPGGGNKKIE
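In this qHTS, human K18 P301L tau is incubated with compound and heparin for 6 hr at 37 C, and Thioflavin T fluorescence then reports fibril load.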
Sfp inh: inhibitors of Bacillus subtilis Sfp phosphopantetheinyl transferase; Potency, µM, for inactives: largest response in the series, negative = inhibition, actives largely listed as inhibitors; AID 1490; Biochemical Sfp PPTase activity, qHTS; 310,000 compounds, 3.5% hits;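 further: the enzyme is Sfp with the accession as filed and its product quenches rhodamine fluorescence; potency means the concentration at half of the fitted maximal effect; 0% = enzyme reaction without inhibitor and -100% = no enzyme wells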
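With Hepes-Na pH 7.6 buffer containing 10 mM MgCl2, Sfp (15 nM) modified BHQ-2-YbbR (12.5 uM) using rhodamine-CoA (5 uM). Two reads 30 minutes apart at 525/598 nm yielded each well's rate.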
FBPA coupling cs: coupling enzyme interference in Giardia aldolase counter-screen; coupling enzyme system counterscreen, AmpLite Red fluorescence; activity change, negative = inhibition, % at 58.2 µM, hits read low; 290,000 compounds, 0.67% hits; AID 2472; in the data active means activity change below about -30%
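Final compound at 57.5 uM, incubated 10 min at RT with coupling enzyme reagent (glyceraldehyde-3-phosphate), then 20 min with substrate and AmpLite Red detection. Fluorescence read at 525/598 nm; tests interference with the coupling assay, not aldolase inhibition.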
G9a block: inhibitors of human histone lysine methyltransferase G9a; Q96KQ7; G9a H3K9 monomethylation, AlphaScreen, 2 h; Potency, µM (series often up to 102 µM), for inactives: top-dose activity, negative = inhibition, usual class: inhibitors; 350,000 compounds, 8.8% hits; further: potency means the concentration at half of the fitted maximal effect; nearly all actives have a fitted effect of over 75% in size
Target sequence (Q96KQ7 913-1193 limits assumed): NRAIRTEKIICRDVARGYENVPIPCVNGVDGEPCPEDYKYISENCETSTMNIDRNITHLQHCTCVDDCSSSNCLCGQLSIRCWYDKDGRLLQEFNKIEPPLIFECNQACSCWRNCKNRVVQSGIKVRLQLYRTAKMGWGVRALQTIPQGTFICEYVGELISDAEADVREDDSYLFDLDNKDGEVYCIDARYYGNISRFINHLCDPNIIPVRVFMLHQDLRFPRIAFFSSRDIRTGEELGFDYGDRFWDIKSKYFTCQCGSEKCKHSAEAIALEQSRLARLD
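Quantitative HTS format: methyltransferase activity on a biotin-tagged H3K9 peptide is measured by AlphaScreen, using a rabbit anti-monomethyl-H3K9 antibody with streptavidin donor and anti-IgG acceptor beads. Final levels are 20 nM enzyme, 500 nM peptide, 20 uM SAM; 2 h RT.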
Tau fibril FP: tau fibrillization inhibition (FP). P10636. K18 P301L tau heparin fibrillization, Alexa594 FP, 6 h. Potency, µM (doses to about 57.7 µM), for the others: at the top dose activity, negative = inhibition, actives largely listed as inhibitors. 280,000 compounds, 0.39% hits; further: potency means the concentration at half of the fitted maximal effect; nearly all actives have a fitted effect of over 55% in size
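Steps: dispense K18 P301L tau (15 uM plus 0.24 uM Alexa 594 tracer, final) in pH 7 sodium acetate; add compound; add heparin (20 uM final); incubate 6 hr, 37 C; add ThT (30 uM final); after 1 hr ambient, read FP.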
Tau fluor counter: counter-screen for tau fibril formation inhibitors. 280,000 compounds, 0.93% hits. AID 1463. tau K18 P301L Alexa594 fluorescence, heparin fibrillization. Potency, µM (doses to about 57.7 µM), without a hit: at the highest dose activity change, negative = decrease; further: potency means the concentration at half of the fitted maximal effect; nearly all actives have a fitted effect of over 55% in size
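Human tau K18 P301L (15 uM unlabeled, 0.24 uM Alexa 594-labeled) in 100 mM sodium acetate pH 7 with 20 uM heparin, 6 hr at 37 C. ThT 30 uM added, 1 hr ambient; Alexa 594 FP and total fluorescence read at 555/632 nm.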
* marks the source's active call; other numbers are inactive results; ? = inconclusive; nt = no result shown; ! = not active in a repeat; [ ] = remark or other dose. Unless noted, the call rests on the fitted dose curve; in most records, active means well fitted curve in the direction sought with a large enough effect; inconclusive means small, poorly fitted or top-dose-only effect, or another doubt; inactive means no such curve, though single readings can be large; an effect the other way counts as inactive or inconclusive. Unless noted, on the % scale 0 is the no-effect control and ±100 the full control effect.

SMILES	Tau fibril ThT	Sfp inh	FBPA coupling cs	G9a block	Tau fibril FP	Tau fluor counter
Cc1ccnc(Nc2nc(-c3ccc(O)cc3)cs2)c1	nt	4%	1	?	nt	nt
COc1ccc2nc(SCC(=O)c3c(N)n(C4CC4)c(=O)[nH]c3=O)[nH]c2c1	nt	nt	nt	7.1µM*	nt	nt
CC(C)[C@@H](CC(=O)N[C@@H]1CCCC[C@H]1C(=O)N[C@H](CC(=O)N[C@@H](CCC(=O)O)CC(=O)O)Cc1c[nH]c2ccccc12)NC(=O)C[C@H](Cc1ccccc1)NC(=O)[C@@H]1CNCC[C@H]1N	-2%	-21%	-3	nt	-11%	-10%
O=C(CCN1CCCCC1)Nn1c(=S)[nH]c2ccccc2c1=O	-1%	50µM*	0	?	-2%	0%
CCCCN(CCCC)C(=O)c1sc2nc(N3CCOCC3)c3c(c2c1N)CCCC3	?	11µM*	-3	45µM*	?	?
Cc1ccc(C(=O)Nc2ccc(C)c(S(=O)(=O)Nc3ccccc3Cl)c2)s1	5%	2%	2	?	?	?
O=C1CN(C(=O)CNC(=O)c2cccc(Cl)c2)c2ccccc2N1	-7%	-4%	3	?	1%	-12%
O=[N+]([O-])c1cccc(-c2n[nH]c(=S)n2-c2ccccc2)c1	nt	-10%	3	2.2µM*	-2%	-7%
Cn1ncc(Br)c1NC(=O)Nc1ccccc1	nt	4%	-9	-2%	nt	nt
CCOC(=O)c1ccc(/C=C2/C=C(c3ccccc3)N(c3ccc(Cl)c(C(=O)O)c3)C2=O)cc1	16µM*	?	7	11µM*	-10%	8%
COc1ccccc1NC(=O)c1sc2nc(C)c(C(=O)Nc3ccc(C)cc3C)c(-c3cccs3)c2c1N	-18%	nt	nt	-26%[59 µM]	-16%	-13%
COc1ccc(NC(=O)Cn2c(SCc3cc(C)ccc3C)nc3ccncc32)c(OC)c1OC	?	nt	nt	?	-8%	8.9µM*[quencher]
CCCCC1=CC2=CC(=O)C(C)(OC(=O)CCc3ccccc3)C(=O)C2=CO1 (centres undefined)	25µM*!	14%	2	?	?	?
O=C(O)CCn1cc(/C=C/C(=O)c2ccc(Cl)cc2)c(-c2ccc(Br)cc2)n1	?	1%	11	79µM*	3%	2%
CSc1ccc(C(=O)C2CCCN(C(=O)c3ccsc3)C2)cc1 (centres undefined)	-15%	5%	4	3%	8%	-9%
COC(=O)c1sc2cc([N+](=O)[O-])cc(SCC(C)C)c2c1N	?	-11%	1	40µM*	5%	?
CCCOc1ccc(Cc2c(COCC)[nH]c(=S)[nH]c2=O)cc1	-6%	6%	4	45µM*	-16%	-12%
COc1ccc(C(c2nnnn2Cc2ccccc2)N2CCN(C(=O)c3ccco3)CC2)cc1 (centres undefined)	-10%	4%	3	56µM*	-4%	-6%
O=C(Cc1c(F)cccc1Cl)Nc1cccc(S(=O)(=O)NC2=NCCCCC2)c1	nt	nt	nt	-18%[0.501 µM]	nt	nt
N#Cc1ccc(CN2CCN(C(=O)CC(NC(=O)c3ccccc3)c3ccccc3)CC2)cc1 (centres undefined)	nt	9%	3	?	nt	nt
Cc1cc(C)c(OCCCCCNCCO)c(C)c1	-6%	-7%	-2	5%	-1%	-4%
Cc1cc(OCCn2ccnc2)cc(C(C)C)c1	-1%	-13%	-1	11µM*	2%	4%
O=C(NCc1ccc2[nH]c3c(c2c1)CCCC3)c1ccc(S(=O)(=O)N2CCOCC2)cc1	-15%	2%	-1	40µM*	13%	?
COc1ccc(C(=O)NC(=S)N(C)C2CCCCC2)cc1Br	nt	2%	-4	16%	nt	nt
Cc1c(C(=O)O)cccc1-c1ccc(/C=N/n2cnnc2)o1	nt	6%	1	35µM*	nt	nt
SMILES	Tau fibril ThT	Sfp inh	FBPA coupling cs	G9a block	Tau fibril FP	Tau fluor counter
CCc1sc(Nc2cccc(C)c2C)nc1-c1cc2cccc(OC)c2oc1=O	-8%	nt	nt	0%[59 µM]	4%	-11%
S=c1[nH]nc(COc2ccc(Cl)cc2)n1Cc1ccco1	-5%	-4%	0	3.5µM*	6%	-15%
Cc1ccc(/C=N/NC(=O)c2ccccn2)o1	-7%	56µM*	0	?	4%	-3%
COc1ccc(NC2C=CS(=O)(=O)C2)c(OC)c1 (centres undefined)	?	79µM*	-41*	6%[2.33 µM]	8%	-2%
Cc1ccc(S(=O)(=O)NCCc2nnc3ccc(SCc4cccc(F)c4)nn23)cc1	-2%	nt	nt	3%[59 µM]	3%	-11%
O=C(NC(=S)Nc1ccc(Cc2ccncc2)cc1)c1ccc(F)cc1	-16%	50µM*	3	?	-8%	-15%
COCC(=O)N1CCC2(CC1)CCN(c1ncccn1)CC2	nt	36%	-1	-8%[12.7 µM]	nt	nt
CCOC(=O)CSc1nnc(CNc2cccc(Cl)c2)n1C	-4%	3%	1	-1%[59 µM]	4%	-7%
CCOc1ccc(C(=O)c2cn(Cc3ccc(Cl)cc3)c3cc(OC)c(OC)cc3c2=O)cc1	-8%	nt	nt	21%[59 µM]	3%	-6%
O=C(NC(=S)NC1CCCCC1)c1ccccc1[N+](=O)[O-]	nt	2%	nt	-10%[12.7 µM]	nt	nt
COc1ccc(C(=O)N2CCC(C(=O)O)CC2)c2ccccc12	nt	0%	1	?	nt	nt
CC(=O)Nc1ccc(NS(=O)(=O)c2ccc3[nH]c4c(c3c2)CCCCC4)cc1	?	nt	nt	-32%[59 µM]	-6%	16µM*[quencher]
O=C(CN1C(=O)COc2ccccc21)NCCCN1CCc2ccccc2C1	4%	20µM*	1	?	2%	0%
COc1ccccc1NS(=O)(=O)c1cc(NC(=S)NCCN2CCOCC2)ccc1N1CCOCC1	-16%	-106%	-2	10µM*	-4%	?
COCCCn1c(Cc2csc(Nc3cccc(Cl)c3)n2)nnc1SCC(=O)OC	-11%	25µM*	-7	28µM*	4%	-16%
COc1ccc(-n2nc3c(c2NC(=O)c2ccccc2S(=O)(=O)C(F)F)CS(=O)(=O)C3)cc1	nt	10%	nt	?	nt	nt
O=C(NC(=S)Nc1ccccc1N1CCCCC1)c1ccco1	-8%	8%	3	?	?	?
